# Screens deposited in PubChem by National Center for Advancing Translational Sciences (NCATS).
# In the library only some 1.7% were active in any assay of this set; here they are far more common.
# KCNH2 3.1 inh: inhibitors of human KCNH2 3.1 potassium channel isoform; U2OS KCNH2 3.1, thallium flux FluxOr; stronger effect = lower value; activity change, % (tested at about 1.8 µM); hit rate 0.95% among 340,000;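 active = maximum activity change below -70%; inconclusive = maximum activity change from -70% to -50%; inactive = maximum activity change above -50%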;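 also: thallium influx rate constant from kinetic fluorescence after stimulation buffer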
#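 Kinetic fluorescence (2 min after stimulation buffer) measures Tl+ influx through KCNH2 3.1 expressed by viral transduction in U2OS cells; the rate constant is normalized against DMSO controls serving as positive and negative references.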
# KCNH2 WT inh: inhibitors of human wildtype KCNH2 potassium channel; hit rate 0.37% among 340,000; U2OS, BacMam KCNH2, thallium flux FluxOr; stronger effect = lower value; activity change, % at 1.84 µM; Q12809;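 active = maximum activity change below -70%; inconclusive = maximum activity change between -70% and -50%; inactive = maximum activity change above -50%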
#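 U2OS cells transduced with wild-type KCNH2 virus are loaded with FluxOr dye for 45 min, and thallium flux is measured in kinetic reads before and after stimulation buffer. Rate constants are normalized to DMSO controls.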
# Giardia killer: kills Giardia lamblia | Giardia lamblia trophozoite viability | activity change, % at 7.66 µM, hits read low | hit rate 0.15% among 340,000; in the data active = activity change below about -80%; inconclusive = between about -30% and that limit;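 also: parasites exposed to compound for two days anaerobically before the ATP read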
#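 Luminescent ATP signal served as the viability read-out, measured 15-30 min after adding ATP detection reagent to trophozoites that had been incubated with compounds for 48 hrs at 37 deg C anaerobically at 100 cells/well.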
# FBPA coupling cs: inhibits coupling enzyme system, counter-screen for aldolase hits; coupling enzyme system counterscreen, AmpLite Red fluorescence; activity change, negative = inhibition, % at 58.2 µM, hits read low; hit rate 0.67% among 290,000; AID 2472; in the data active = activity change below about -30%
#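 Compounds tested against the coupling enzymes alone at 57.5 uM final; readout was AmpLite Red fluorescence (525/598 nm) after 20 min at RT.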
# USP1-UAF1 inh: inhibitors of human USP1/UAF1 deubiquitinase; O94782; recombinant USP1/UAF1, Ub-Rhodamine cleavage fluorescence; Potency, µM (highest dose often 57.1 µM), for inactives: at the highest dose activity change, negative = inhibition, usual class: inhibitors; hit rate 0.23% among 390,000; AID 743255; active = well fitted inhibition curve with a large enough effect; inconclusive = small, poorly fitted or top-dose-only effect; inactive = no such curve, though single readings can be large or run the other way; also: potency is read from the fitted curve at half-maximal effect; nearly all actives have a fitted effect of over 60% in size
# Target sequence (O94782 whole entry, looked up): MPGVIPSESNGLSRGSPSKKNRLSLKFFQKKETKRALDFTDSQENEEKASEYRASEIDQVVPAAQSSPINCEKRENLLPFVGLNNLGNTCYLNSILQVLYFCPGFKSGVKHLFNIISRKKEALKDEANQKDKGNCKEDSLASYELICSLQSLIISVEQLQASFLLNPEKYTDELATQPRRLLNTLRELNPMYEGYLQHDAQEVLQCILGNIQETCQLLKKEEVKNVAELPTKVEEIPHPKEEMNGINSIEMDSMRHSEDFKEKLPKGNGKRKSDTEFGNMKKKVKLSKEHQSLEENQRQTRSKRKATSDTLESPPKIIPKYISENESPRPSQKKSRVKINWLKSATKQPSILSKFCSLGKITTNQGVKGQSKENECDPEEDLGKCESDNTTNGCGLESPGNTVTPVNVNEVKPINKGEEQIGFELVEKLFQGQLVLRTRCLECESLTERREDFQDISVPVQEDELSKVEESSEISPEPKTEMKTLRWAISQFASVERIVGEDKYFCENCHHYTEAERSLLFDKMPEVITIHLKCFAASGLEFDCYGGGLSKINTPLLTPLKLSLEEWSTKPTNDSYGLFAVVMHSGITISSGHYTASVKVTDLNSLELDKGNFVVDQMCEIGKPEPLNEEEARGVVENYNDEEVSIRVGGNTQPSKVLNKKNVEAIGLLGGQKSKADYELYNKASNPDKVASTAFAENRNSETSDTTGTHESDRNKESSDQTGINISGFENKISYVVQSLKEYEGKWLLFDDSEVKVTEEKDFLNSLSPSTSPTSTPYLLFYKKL
#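 In this screen, compounds sit with the deubiquitinase complex (1nM) for 15 min at room temperature before Ub-Rho is added at 150nM final. Fluorescence rise is then followed for 6 reads every 60 seconds.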
# The depositor's hits bear a star; ? = inconclusive; . = no result given. % is scaled to controls: 0 for no effect and ±100 for the full control effect.
SMILES,KCNH2 3.1 inh,KCNH2 WT inh,Giardia killer,FBPA coupling cs,USP1-UAF1 inh
O=[N+]([O-])c1cc([N+](=O)[O-])c(N2CCOCC2)cc1NCc1ccccc1,-18,-1,7,2,-19%
CC[C@H](C)[C@H](NC(=O)[C@H](CC(C)C)NC(=O)[C@H](CO)NC(=O)[C@H](CCC(=O)O)NC(=O)[C@H](CC(C)C)NC(=O)[C@H](Cc1ccc(O)cc1)NC(=O)[C@H](CCCCN)NC(=O)[C@H](CCCCN)NC(=O)[C@H](C)NC(=O)[C@H](CO)NC(=O)[C@H](CC(C)C)NC(=O)[C@H](CCC(N)=O)NC(=O)CNC(=O)[C@H](CC(C)C)NC(=O)[C@H](CC(C)C)NC(=O)[C@H](CCCNC(=N)N)NC(=O)[C@H](CO)NC(=O)[C@H](Cc1ccccc1)NC(=O)[C@H](CC(=O)O)NC(=O)[C@H](CO)NC(=O)[C@@H](NC(=O)[C@H](Cc1ccccc1)NC(=O)[C@@H](NC(=O)CNC(=O)[C@H](CC(=O)O)NC(=O)[C@H](C)NC(=O)[C@@H](N)Cc1cnc[nH]1)C(C)C)[C@@H](C)O)C(N)=O,.,.,.,-3,.
O=C(C[C@H]1C[C@H](C(=O)N2CCCCC2)[C@@]2(CCc3ccccc3)c3[nH]c4ccc(Cl)cc4c3CCN2C1=O)NCCc1ccccn1,-7,3,16,.,-33%
O=C(c1cccs1)c1ccccc1Cc1cccs1,.,6,-25,.,-14%
NNC(=O)c1[nH]c2ccc([N+](=O)[O-])cc2c1-c1ccccc1,-4,-4,-12,4,-18%
CC(C)OCCCn1c(=O)c2ccccc2n2c(-c3ccccc3)nnc12,.,.,.,.,-14%
O=C(CN1C(=O)COc2ccc(S(=O)(=O)N3CCCC3)cc21)NC1CC1,0,-83*,10,-2,-13%
CCC(CC)C(=O)Nc1c2c(nn1-c1ccc(OC)cc1)CS(=O)(=O)C2,4,-7,5,0,-15%
COc1ccc(C(=O)c2oc3ccccc3c2NC(=O)COc2ccc(C)cc2)cc1,.,.,.,.,5%
O=C1c2ccccc2-c2onc3c(N4CCN(CCO)CC4)cc(N4CCN(C(=O)c5ccco5)CC4)c1c23,-4,9,7,-23,?
Cc1ccc(NC(=O)c2cnc(N3CCCCC3)c3ccccc23)c(C)c1,.,.,.,.,-9%
Cc1ccc(CC#N)c(-c2c(CC#N)ccc(C)c2C)c1C,7,-6,.,.,-24%
N#CC1=C2SCN(Cc3ccco3)CN2C(=O)CC1c1c(F)cccc1Cl (configuration not stated),10,1,-20,-25,13µM*
COc1ccc(NC(=O)CN2CCN(CC(=O)Nc3ccc(F)cc3)CC2)cc1Cl,-91*,2,-4,0,-11%
COc1ccc(NC(=O)CN2CCc3ccccc3C2)c(OC)c1,0,-247*,13,2,-18%
COCCN(Cc1cc2ccc(C)cc2[nH]c1=O)S(=O)(=O)c1ccccc1,7,-218*,-8,0,-13%
CCOC(=O)c1nn(-c2ccc(Cl)cc2)c2nnc(Cc3ccc(C)cc3)c(=O)n12,-88*,-6,-4,-8,-25%
CN(CC1CCN(CCc2cccc(C(F)(F)F)c2)CC1)C(=O)c1ccc(F)cc1,-79*,?,-4,3,-14%
C#CCOCCOCCOCCNc1nc(N2CCOCC2)nc(N2CCN(C(=O)[C@H](Cc3cc4ccccc4[nH]3)n3cc([C@@H](N)C(C)CC)nn3)CC2)n1 (some centres not stated),-12,-2,-3,6,45µM*
Cc1cccc(OC(=O)CSc2nnc(CNC(=O)c3ccccc3)o2)c1C,.,.,.,.,-7%
N#Cc1ccc(OCC(O)CN2CCN(c3ncc(C(F)(F)F)cc3Cl)CC2)cc1 (configuration not stated),-101*,?,-6,0,-25%
Cc1ccccc1OCC(=O)Nc1ccc2nc(SCC(=O)N3CCc4ccccc43)sc2c1,.,.,.,.,6%
CCOC(=O)c1nn(-c2ccc(OC)cc2)c(=O)c2c(N)scc12,6,-1,-13,-53*,?
O=C(c1ccccc1)c1ccc(OCC(O)CNCc2ccc(F)cc2)cc1 (configuration not stated),-29,42,11,1,-15%
COc1ccc(Cl)cc1S(=O)(=O)n1ccnc1C(C)C,-83*,2,-13,-5,9%
SMILES,KCNH2 3.1 inh,KCNH2 WT inh,Giardia killer,FBPA coupling cs,USP1-UAF1 inh
O=C(NCCCN1CCOCC1)c1onc(CSc2ccccc2)c1C(=O)NCCCN1CCOCC1,10,10,11,.,-11%
COc1cccc(COc2ccc3ccc(=O)oc3c2)c1,-74*,-4,-6,0,-14%
CCCN1C(=O)/C(=C/c2ccc(C)o2)NC1=S,.,.,.,-33*,.
CCOC(=O)C1(CCCc2ccccc2)CCN(CCCn2cccn2)CC1,-111*,-131*,6,-2,-1%
CSc1nsc(/C=C/Nc2ccc(F)cc2)c1C#N,0,2,29,-19,?
CCCSc1oc(-c2ccco2)nc1S(=O)(=O)c1ccccc1,4,-5,-21,-36*,-24%
COC(=O)C1=C(C)NC(=O)NC1c1c(O)ccc2ccccc12 (configuration not stated),-2,11,36,0,-7%
CN(C1CCCCC1)S(=O)(=O)c1cccc(C(=O)OCC(=O)NC2CCCc3ccccc32)c1 (configuration not stated),-92*,53,-14,0,-13%
O=C(OCc1ccc([N+](=O)[O-])cc1)c1cc(S(=O)(=O)N2CCCCC2)ccc1N1CCOCC1,-80*,-93*,-15,.,-12%
Cc1c(-c2ccccc2)nc2ccccc2c1C(=O)Oc1ccc([N+](=O)[O-])cc1,-77*,-87*,7,.,-3%
CCN1c2ccccc2N(C)C1(C)c1ccccc1 (configuration not stated),-7,-7,20,-53*,?
COc1ccccc1C(=O)Nc1ccnn1C1CCN(Cc2ccccc2OCCO)CC1,-82*,-39,2,2,-13%
COc1ccc(OC)c(C(C)NC(=O)Cn2c(=O)cc(C)c3c(C)nn(-c4ccc(C)cc4)c32)c1 (configuration not stated),.,.,.,.,-16%
Cc1ccccc1Cn1c(SCc2ccc(C(=O)NCc3cccs3)cc2)nc2ccncc21,.,.,.,.,-14%
N#Cc1ccc(OCC(O)CN2CCN(CC(O)COc3ccc(C#N)cc3)CC2)cc1 (configuration not stated),-107*,-147*,-3,-1,-4%
Cc1ccc(-n2nc3c(N4CCC(C(=O)NC(C)C)CC4)nnc(C)c3c2C)cc1,.,.,.,.,-17%
COc1ccc(-n2c(N)c(C#N)c3ccc([N+](=O)[O-])cc3c2=O)cc1,4,-1,0,-42*,-13%
O=C1N[C@@H]2[C@H](CCCCC(=O)Oc3ccc([N+](=O)[O-])cc3)SC[C@H]2N1,.,.,.,4,.
COc1ccc(Cl)cc1NC(=O)CSc1nc2ccccc2nc1N1CCCCC1,.,.,.,.,-24%
Cc1cccc(N2CCN(Cc3ccc([N+](=O)[O-])o3)CC2)c1C,-7,5,-86*,-3,-19%
O=[N+]([O-])c1ccc(C=Nc2cccc3ccccc23)s1,14,7,1,-28,14µM*
CN(C)Cc1cc(O)c(CN(C)C)cc1O,14,5,10,-32*,?
CCOC(=O)CN1C(=O)N[C@@H](c2ccccc2)[C@H](C(=O)OC)[C@H]1C,.,.,.,-1,.
CCN(CC)CCNC(=O)c1ccc(N2CCCCC2)c(NS(=O)(=O)c2ccc(C)cc2)c1,-10,18,3,-3,-4%
